Measurements as given in PubChem BioAssay AID1159580 (chemical genetic matrix, 2015).
The campaign covered roughly 5,500 compounds. About 2,000 (36%) were called active. Roughly 18% stayed inconclusive and do not appear here. Rule as the data show it: active = normalized growth mostly below about 0.91 (no sharp cut-off); inconclusive = no clear call, values can overlap the other calls; inactive = mostly above about 0.92. The list shows a part of the results.

Assay: chemical genetic growth profiling, strain panel (AID 1159580);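 also: tested at 20 µM; growth read once vehicle control cultures reached saturation at 30 °C; 1 = growth at the plate median or of vehicle wells; lower values mean less growth of the strain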
Conditions: S. cerevisiae deletion strains, growth OD

Measured: normalized growth

CN(CCC(N)CC(=O)N[C@H]1C=CC(n2ccc(N)nc2=O)O[C@@H]1C(=O)O)C(=N)N (stereo not given in full)
inactive: locus YAL026C, strain drs2, stronger effect = lower value 0.953 | locus YAL030W, strain snc1, stronger effect = lower value 0.93 | locus YBL061C, strain skt5, stronger effect = lower value 0.938 | locus YBR023C, strain chs3, stronger effect = lower value 0.944 | locus YBR171W, strain sec66, stronger effect = lower value 0.963 | locus YBR231C, strain swc5, stronger effect = lower value 0.976 | locus YCL011C, strain gbp2, stronger effect = lower value 0.935 | locus YCL016C, strain dcc1, stronger effect = lower value 0.947 | locus YCL069W, strain vba3, stronger effect = lower value 0.942 | locus YCR088W, strain abp1, stronger effect = lower value 0.962 | locus YDL040C, strain nat1, stronger effect = lower value 0.983 | locus YDR001C, strain nth1, stronger effect = lower value 0.965 | locus YDR137W, strain rgp1, stronger effect = lower value 0.852 | locus YDR297W, strain sur2, stronger effect = lower value 0.941 | locus YDR334W, strain swr1, stronger effect = lower value 0.917 | locus YEL003W, strain gim4, stronger effect = lower value 0.919 | locus YEL037C, strain rad23, stronger effect = lower value 0.963 | locus YEL061C, strain CIN8 (second series), stronger effect = lower value 0.952 | locus YER016W, strain bim1, stronger effect = lower value 0.976 | locus YGL167C, strain pmr1, stronger effect = lower value 0.998 | locus YGL227W, strain vid30, stronger effect = lower value 0.98 | locus YGL253W, strain hxk2, stronger effect = lower value 0.942 | locus YHR013C, strain ard1, stronger effect = lower value 0.929 | locus YHR030C, strain SLT2, stronger effect = lower value 0.9 | locus YHR079C, strain IRE1, stronger effect = lower value 0.924 | locus YJL095W, strain BCK1, stronger effect = lower value 0.934 | locus YKR026C, strain gcn3, stronger effect = lower value 0.965 | locus YKR091W, strain srl3, stronger effect = lower value 0.986 | locus YLL001W, strain dnm1, stronger effect = lower value 0.923 | locus YLL026W, stronger effect = lower value 0.934 | locus YLL041C, strain sdh2, stronger effect = lower value 0.946 | locus YLR113W, strain HOG1, stronger effect = lower value 0.958 | locus YLR258W, strain gsy2, stronger effect = lower value 0.922 | locus YLR262C, strain YPT6 (second series), stronger effect = lower value 0.904 | locus YLR320W, strain mms22, stronger effect = lower value 0.957 | locus YLR342W, strain FKS1, stronger effect = lower value 0.943 | locus YMR129W, stronger effect = lower value 0.949 | locus YMR205C, strain PFK2, stronger effect = lower value 1 | locus YNL183C, strain NPR1, stronger effect = lower value 0.881 | locus YNL322C, strain KRE1 (second series), stronger effect = lower value 0.942 | locus YNR049C, strain mso1, stronger effect = lower value 0.94 | locus YOR070C, strain gyp1, stronger effect = lower value 0.962 | locus YOR083W, strain WHI5, stronger effect = lower value 0.923 | locus YOR231W, strain MKK1, stronger effect = lower value 0.87 | locus YOR265W, strain rbl2, stronger effect = lower value 0.966 | locus YOR270C, strain vph1, stronger effect = lower value 0.781 | locus YOR290C, strain snf2, stronger effect = lower value 0.875 | locus YPL256C, strain CLN2, stronger effect = lower value 0.901
active: locus YAL021C, strain ccr4, stronger effect = lower value 0.406 | locus YBR009C, strain hhf1, stronger effect = lower value 0.895 | locus YBR279W, strain paf1, stronger effect = lower value 0.916 | locus YCL061C, strain MRC1, stronger effect = lower value 0.899 | locus YDL005C, strain med2, stronger effect = lower value 0.111 | locus YDR069C, strain doa4, stronger effect = lower value 0.494 | locus YDR159W, strain sac3, stronger effect = lower value 0.659 | locus YDR195W, strain ref2 0.603 | locus YDR335W, strain msn5, stronger effect = lower value 0.626 | locus YDR392W, strain spt3, stronger effect = lower value 0.262 | locus YER015W, strain faa2, stronger effect = lower value 0.917 | locus YER111C, strain swi4, stronger effect = lower value 0.793 | locus YER155C, strain BEM2 (second series), stronger effect = lower value 0.826 | locus YFR010W, strain ubp6, stronger effect = lower value 0.725 | locus YGL173C, strain kem1, stronger effect = lower value 0.124 | locus YGL240W, strain doc1, stronger effect = lower value 0.31 | locus YHR027C, strain rpn1, stronger effect = lower value 0.814 | locus YHR142W, strain chs7, stronger effect = lower value 0.846 | locus YJL092W, strain hpr5, stronger effect = lower value 0.913 | locus YJL095W, strain BCK1 (second series), stronger effect = lower value 0.891 | locus YJL115W, strain asf1, stronger effect = lower value 0.725 | locus YJL129C, strain trk1, stronger effect = lower value 0.637 | locus YJL154C, strain vps35, stronger effect = lower value 0.898 | locus YJL164C, strain tpk1, stronger effect = lower value 0.888 | locus YJL166W, strain qcr8, stronger effect = lower value 0.891 | locus YJL187C, strain SWE1, stronger effect = lower value 0.872 | locus YJR066W, strain TOR1, stronger effect = lower value 0.814 | locus YKL160W, strain elf1, stronger effect = lower value 0.887 | locus YLR027C, strain aat2, stronger effect = lower value 0.872 | locus YLR221C, strain rsa3, stronger effect = lower value 0.871 | locus YLR357W, strain rsc2, stronger effect = lower value 0.31 | locus YLR370C, strain arc18, stronger effect = lower value 0.478 | locus YLR384C, strain iki3, stronger effect = lower value 0.692 | locus YML120C, strain ndi1, stronger effect = lower value 0.888 | locus YMR058W, strain fet3, stronger effect = lower value 0.885 | locus YMR125W, strain sto1, stronger effect = lower value 0.686 | locus YMR231W, strain pep5, stronger effect = lower value 0.734 | locus YNL071W, strain lat1, stronger effect = lower value 0.89 | locus YNL209W, strain ssb2, stronger effect = lower value 0.796 | locus YNL248C, strain rpa49, stronger effect = lower value 0.73 | locus YOR001W, strain rrp6, stronger effect = lower value 0.793 | locus YOR080W, strain dia2, stronger effect = lower value 0.776 | locus YOR106W, strain vam3, stronger effect = lower value 0.699 | locus YPL051W, strain arl3, stronger effect = lower value 0.869 | locus YPL078C, strain atp4, stronger effect = lower value 0.826 | locus YPL106C, strain sse1, stronger effect = lower value 0.356 | locus YPL240C, strain hsp82, stronger effect = lower value 0.924
